The values below come from PubChem BioAssay (EPA / NIEHS).

Active and inactive are the calls of the source. How the source made its calls: active means hit-call score of the fitted dose curve at least 0.9, where 1 is the maximum; inactive means score below 0.9.

Read-out in this assay: Forkhead box O3 (FOXO3), FOXO3 (gene 2309)
Put plainly: LTEA_HepaRG_FOXO3: Life Technologies and Expression Analysis (LTEA) Assay for Forkhead box O3 (FOXO3) using HepaRG (AID 2283459). As to conditions: mRNA level, 48 h; actives raise or lower the signal. The method, then: LTEA_HepaRG is a cell based, multiplexed-readout assay that uses HepaRG, a human liver cell line, with measurements taken at 48 hours after chemical dosing on a 96-well plate.LTEA_HepaRG_FOXO3 is one of 102 assay component(s) measured in the LTEA HepaRG cell culture assay. It is a marker of Cell proliferation, survival, death.Data from the assay component LTEA_HepaRG_FOXO3 was analyzed into 1 endpoint. This assay endpoint, LTEA_HepaRG_FOXO3, was analyzed with bidirectional fitting relative to DMSO as the negative control and baseline of activity. Using a type of inducible reporter, measures of mRNA induction for gain or loss-of-signal activity can be used to understand regulation of transcription factor activity. To generalize the intended target to other relatable targets, this assay endpoint is annotated to the dna binding intended target family, where the subfamily is forkhead box protein.
A total of 1060 chemcials from the ToxCast library were tested in eight-point concentration-response experiments. Cell culture and cytotoxicity assays were conducted at Thermo Fisher Scientific's Custom Services facility (Madison, WI). A single lot of human HepaRG cells (Thermo Fisher Scientific, Frederick, MD) was used for the cell culture experiments. 96-well format collagen type I coated plates of human HepaRG cells were prepared using established methods. Briefly, cryopreserved HepaRG cells were thawed, plated at a density of approximately 100,000 cells/well in HepaRG Thaw, Plate, and General Purpose media (HPRG770, Thermo Fisher Scientific), and incubated for 48 hours. 0.5% DMSO was selected as vehicle control to balance the requisite need of DMSO in HepaRG cultures to maintain differentiation (for example, baseline metabolism, proportions of hepatocytes vs. cholangiocytes), while enabling further hepatic receptor pathway activation (for example, PXR and CAR) in response to chemical exposure. 48 hours after plating, the culture medium was replaced with HepaRG Serum-Free Incudtion Media. Cells were exposed to each test chemical in duplicate and maintained in CO2 incubators for another 48 hours. Chemical plates were thawed to room temperature and 200x concentrations of treatment groups were prepared. 8-point conentration-reponse curves were made with the highest exposure at 100 uM, followed by half-log dilutions, all in 0.5% DMSO. Each test plate contained variouse controls, induction positive controls (1mM phenobarbital), cytotoxicity positive controls ([…] aflatoxin B1), vehicle controls (0.5% DMSO), and total lysis controls (0.5% DMSO). Cell morphology images were taken using an Essen IncuCyte FLR automated microscope, with six 96-well plates imaged in about 24 minutes. Images were captured and exported and JPEG files. Spent culture media was transfered to black-well plates for the LDH assay, and remaining media was sorted at -80 C for later use. Cells were treated with RLT buffer and frozen until shipped for gene expression analysis. Total RNA was isolated from the cell suspension in 75 uL of Buffer RLT (Qiagen, Germantown, MD 20874) by Quintiles/Expression Analysis (Durham, NC) using a custom isolation procedure. Total RNA from each plate well was transferred to a preamplification plate. Fluidigm's 96.96 Dynamic ArrayTM (Fluidigm, Amsterdam, the Netherlands) technology was used for gene expression analyses by quantitative reverse transcription polymerase chain reaction (qRT-PCR, performed by Quintiles/Expression Analysis, Durham, NC)89. Standard TaqManTM Assays (Applied Biosystems/ThermoFisher Scientific, Foster City, CA) were used to assess the expression of 93 genes selected based on their selectivity and sensitivity to important hepatic receptors known to be modulated by environmental chemicals; importance in human hepatocyte functionality; and hepatotoxicity. […]
`C=C(C)C(=O)OCCC(F)(F)C(F)(F)C(F)(F)C(F)(F)C(F)(F)C(F)(F)F`: the outcome was inactive. `COCC(C)OCC(C)O` (stereo not given): the outcome was inactive. For the molecule `CC(=O)NC1(c2cccc(F)c2)CCN(CC[C@@]2(c3ccc(Cl)c(Cl)c3)CN(c3ccccc3)C(=O)CO2)CC1`, the call was inactive. `O=c1c(-c2ccc(O)cc2)coc2cc(O)ccc12`: the call was inactive. Turning to `c1ccc2c(c1)Cc1ccccc1-2`, the outcome was inactive. Take `Cc1cc(C)c(O)c(C)c1`: the molecule was called inactive. Take `CC[C@H](c1ccc(O)cc1)[C@@H](CC)c1ccc(O)cc1`: the result was inactive. `CCCCCCCC(=O)O`: the molecule was classed as inactive. In the case of `CC(C)(C)CC(C)(C)c1ccc(O)c(-n2nc3ccccc3n2)c1`, the outcome was inactive. For `CCCCCCCCCCCCCCCS(=O)(=O)Oc1ccccc1`, the call was inactive.

As to `Oc1cc2ccccc2c2ccccc12`, the molecule was classed as inactive. Regarding `COC(=O)CCCCC(=O)OC`, the molecule was classed as inactive. On to `CCCCCCCCCCCCN1CCCC1=O`, for which the molecule was classed as inactive. As to `O=C(O)c1ccccc1C(c1ccc(O)cc1)c1ccc(O)cc1`, the outcome was inactive. Consider `CCCCCCCCOC(=O)CCCCCCCCC(=O)OCCCCCCCC`, for which the call was inactive. Consider `CCCOC(=O)c1ccc(O)cc1`, for which the call was inactive. In the case of `CCc1nn(C2CCCCC2)c2cc(C3(C#N)CCC(C(=O)O)CC3)ccc12` (stereo not given), the outcome was inactive.

In the case of `CCCCOCCO`, the molecule was called inactive. For the molecule `CCN(CC)CCNc1ccc(CNC=O)c2sc3ccc(OC)cc3c(=O)c12`, the AC50 (in general, the concentration giving half of the maximal activity seen) was 50 µM (active). On to `O=C(OCCOCCOC(=O)c1ccccc1)c1ccccc1`, for which the result was inactive. `Cc1cc(CCN2CCN(c3nsc4ccccc34)CC2)cc2c1NC(=O)CC2(C)C`: the molecule was called inactive. Regarding `CC1=C(/C=C/C(C)=C/C=C/C(C)=C/C(=O)O)C(C)(C)CCC1`, the outcome was inactive. `C#C[C@]1(O)CC[C@H]2[C@@H]3CCC4=CC(=O)CC[C@@H]4[C@H]3CC[C@@]21C`: the molecule was classed as inactive. In the case of `CCOC(=O)CC(O)(CC(=O)OCC)C(=O)OCC`, the call was inactive. As for `C[C@@H]1C[C@H]2[C@@H]3CCC4=CC(=O)C=C[C@]4(C)[C@@]3(F)[C@@H](O)C[C@]2(C)[C@@]1(O)C(=O)COP(=O)(O)O`, the outcome was inactive. In the case of `CC[C@H](C)[C@@H](C(=O)O)n1sc2ccccc2c1=O`, the call was inactive. For `CC(C)CCCCCCOC(=O)CCCCC(=O)OCCCCCCC(C)C`, the result was inactive.

Turning to `CCCCC(CC)COC(=O)CCCCC(=O)OCC(CC)CCCC` (stereo not given), the molecule was classed as inactive. Take `CCC(C)(C)C1CCC(O)CC1` (stereo not given): the result was inactive. On the same count and under the same terms, in the case of `CCCCC(CC)COC(=O)CCCCC(=O)OCc1ccccc1` (stereo not given) it was “inactive”.

Turning to `O=C(O)Cc1cc(I)c(Oc2cc(I)c(O)c(I)c2)c(I)c1`, the AC50 was 24.8 µM (active). On the same count and under the same terms, in the case of `CCCCCCCCCCCCc1ccccc1S(=O)(=O)O` it was 87.9 µM (active). `OCCC(F)(F)C(F)(F)C(F)(F)C(F)(F)C(F)(F)C(F)(F)C(F)(F)C(F)(F)F`: the molecule was called inactive. For `CN1CCC[C@H]1c1cccnc1`, the outcome was inactive.

On to `Cc1oc(-c2ccccc2)nc1CCOc1ccc(C[C@H](Nc2ccccc2C(=O)c2ccccc2)C(=O)O)cc1`, for which the AC50 is 64.6 µM (active). With `CC(C)(C)c1cc(C(C)(C)C)c(O)c(C(C)(C)C)c1`, the result was inactive. For the molecule `N#C[C@@H]1CC(F)(F)CN1C(=O)CNC1CC2CCC(C1)N2c1ncccn1` (stereo not given in full), the call was inactive.

On to `OC1CCC(C2CCCCC2)CC1` (stereo not given), for which the result was inactive.

On to `OC1CCCCC1`, for which the result was inactive. As for `CN(C)C=O`, the molecule was classed as inactive.
